The text below walks through data of PubChem BioAssay (EPA / NIEHS).

Records with an inconclusive call do not appear. Activity calls are given as the source filed them. Rule for the calls: active = hit-call score of the fitted dose curve at least 0.9, where 1 is the maximum; inconclusive = response in the unintended direction; inactive = score below 0.9.

The assay is described as follows: ACEA_ER_AUC_viability: ACEA Biosciences xCELLigence Real-Time Cell Analysis on Estrogen Receptor Agonism for Viability (AID 2283782).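 Note: hit means loss of impedance signal meaning reduced cell growth or viability.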 In short, it runs like this:
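Viability endpoint: reduced impedance area under the curve relative to DMSO, recorded by real-time electrode sensing over ~80 h of continuous exposure. Duplicate plates of T47D in hormone-depleted medium; eight concentrations, 1:4 dilutions, 100 uM maximum.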
On to `C=COCCOCCOCCOC=C`, for which the call was inactive.

In the case of `CCn1c2ccccc2c2cc(N)ccc21`, the compound was classed as inactive.

Consider `O=c1oc(=O)c2cc3c(=O)oc(=O)c3cc12`, for which the compound was classed as inactive.

As for `CC(=O)Nc1ccccc1O`, the compound was classed as inactive.

`Nc1ccc(S(N)(=O)=O)cc1`: the call was inactive.

On to `CC1=CC(=O)NS(=O)(=O)O1`, for which the compound was classed as inactive.

As usually defined, the AC50 is the midpoint of the concentration-response curve, whichever way the signal moves. Consider `Nc1ccc(F)c([N+](=O)[O-])c1`, for which the AC50 was 26.5 µM (active).

With `C=CCOC(=O)CCC1CCCCC1`, the AC50 is 75.5 µM (active).

For `CCCC/C=C\CCCCCCCCCC=O`, the AC50 is 91.2 µM (active).

On to `O=C(O)c1ccc(C(=O)O)cc1`, for which the compound was called inactive.

Regarding `O=c1[nH]nnc2ccccc12`, the outcome was inactive.

As for `CN(C)CCOCCN(C)C`, the call was inactive.

As for `CCCCCOC(=O)CCC`, the call was inactive.

With `CCCCCCCCCCCCCCCC(=O)O`, the AC50 was 84.3 µM (active).

Take `Clc1nc(C(Cl)(Cl)Cl)c(Cl)c(Cl)c1Cl`: the concentration at half-maximal activity (AC50) is 24.1 µM (active).

Turning to `O=C[C@H](O)[C@H](O)[C@H](O)CO`, the half-maximal activity concentration (AC50) is 23.6 µM (active).

As to `CC(C)=CCC/C(C)=C/COC=O`, the compound was called inactive.

Regarding `COc1cccc(OC)c1`, the outcome was inactive.

As to `O=C(O)CCCCCCCC(=O)O`, the result was inactive.

On to `CC(C)=CCC[C@H](C)CC=O`, for which the compound was called inactive.

As for `NCCNCCN`, the call was inactive.

For `CC(=O)OCC=Cc1ccccc1`, the result was inactive.

Consider `Nc1nc2ccc([N+](=O)[O-])cc2s1`, for which the AC50 was 50 µM (active).

For `COc1ccc(NC(=O)CC(C)=O)cc1`, the outcome was inactive.

`CCCCCCCCCCCCCCCCCC(=O)OCC(CC)CCCC` (configuration not stated): the compound was classed as inactive.

As for `O=P(c1ccccc1)(c1ccccc1)c1ccccc1`, the call was inactive.

As for `CCC(C)(O)CCC=C(C)C` (configuration not stated), the AC50 was 79.1 µM (active).

For `CNC[C@H](O)c1cccc(O)c1`, the concentration at half-maximal activity (AC50) was 50 µM (active).

On to `CCCCc1ccc(N)cc1`, for which the compound was called inactive.

For the compound `Fc1c(F)c(F)c(Br)c(F)c1F`, the outcome was inactive.

`CC(CCO)CCc1ccccc1` (configuration not stated): the AC50 was 50 µM (active).

Consider `NC(=O)c1ccccc1Cl`, for which the concentration at half-maximal activity (AC50) was 27.1 µM (active).
